Columns and labels:
[1] = system: Vero E6 infected with SARS-CoV-2; test: morphology score (similarity to uninfected cells); higher = more like uninfected cells; conditions: 24 h
[2] = system: Vero E6 infected with SARS-CoV-2; test: SARS-CoV-2 infection rate relative to infected DMSO; higher = more infection, active = 60 or less; conditions: 24 h

Structure (SMILES) | morphology score [1] | SARS-CoV-2 infection rate [2]
CCS(=O)(=O)c1ccc2oc(-c3ccc4ccccc4c3)nc2c1 [ezutromid] (10 µM) | 0.174 | 98.5% (inactive)
C[C@@H]1CC[C@@]2(OC1)O[C@H]1C[C@H]3[C@@H]4CC=C5C[C@@H](O)CC[C@]5(C)[C@H]4CC[C@]3(C)[C@H]1[C@@H]2C [diosgenin] (10 µM) | 0.114 | 106% (inactive)
C1Cc2[nH]nc(-c3nn[nH]n3)c2C1 (10 µM) | -0.0417 | 109% (inactive)
C[C@H](N[C@@H](CCc1ccccc1)C(=O)O)C(=O)N1Cc2ccccc2C[C@H]1C(=O)O [quinaprilat] (10 µM) | 0.0914 | 106% (inactive)
CCCCCCCCCCCCCCCCCCCCCC(=O)Nc1ccn([C@@H]2O[C@H](CO)[C@@H](O)[C@@H]2O)c(=O)n1 [enocitabine] (10 µM) | 0.135 | 94.5% (inactive)
CO[C@H]1/C=C/O[C@@]2(C)Oc3c(C)c(O)c4c(O)c(c(/C=N/N=C/N5CCCCC5)c(O)c4c3C2=O)NC(=O)/C(C)=C\C=C\[C@H](C)[C@H](O)[C@@H](C)[C@@H](O)[C@@H](C)[C@H](OC(C)=O)[C@@H]1C (10 µM) | 0.053 | 108% (inactive)
COc1cc(-n2cnc3cc(-c4ccc(Cl)cc4)sc3c2=O)ccc1OCCN1CCCC1 (10 µM) | 0.52 | 53% (active)
CS(=O)(=O)N1CCN(Cc2cc3nc(-c4cccc5[nH]ncc45)nc(N4CCOCC4)c3s2)CC1 (10 µM) | -0.319 | 89% (inactive)
Nc1nc2[nH]cc(CCc3ccc(C(=O)N[C@@H](CCC(=O)O)C(=O)O)cc3)c2c(=O)[nH]1 [pemetrexed] (10 µM) | -0.15 | 121% (inactive)
CC(C)CC(=O)Nc1n[nH]c2c1CN(C(=O)C1CCN(C)CC1)C2(C)C (10 µM) | 0.099 | 113% (inactive)
Cl/C(=C\n1cncn1)c1ccc(Cl)cc1Cl [loreclezole] (10 µM) | 0.0913 | 102% (inactive)
NC(=O)N1c2ccccc2C=Cc2ccccc21 [carbamazepine] (10 µM) | -0.0216 | 108% (inactive)
COC(=O)N1CCN(Cc2cccc(NC(=O)Nc3ccc(C)nc3)c2F)CC1 [omecamtiv-mecarbil] (10 µM) | 0.272 | 99% (inactive)
NC(=O)c1ncn([C@@H]2O[C@H](CO)[C@@H](O)[C@H]2O)c1N [acadesine] (10 µM) | 0.00261 | 98.5% (inactive)
CC(C)NCC(O)COc1cccc2[nH]c3ccccc3c12 (centres undefined) [carazolol] (10 µM) | -0.011 | 91.5% (inactive)
CCCCn1c(=O)c2[nH]c(C34CC5CC(CC3C5)C4)nc2n(CCCO)c1=O (10 µM) | -0.0475 | 100% (inactive)
CCC[C@H](N[C@H]1CCc2cc(F)cc(F)c2C1)C(=O)Nc1cn(C(C)(C)CNCC(C)(C)C)cn1 (10 µM) | 0.0166 | 102% (inactive)
CCCN[C@@H]1CCc2c(OC)cccc2[C@@H]1C (10 µM) | 0.0456 | 100% (inactive)
CCC(C)(C)c1ccc(CC(C)CN2C[C@@H](C)O[C@@H](C)C2)cc1 (some centres undefined) [amorolfine] (10 µM) | 0.198 | 93% (inactive)
CCn1c2ccccc2c2cc(Nc3ccnc(NCCCN4CCOCC4)n3)ccc21 (0.833333 µM) | 0.235 | 93% (inactive)
CN(C)CCn1nnnc1SCC1=C(C(=O)O)N2C(=O)[C@@H](NC(=O)Cc3csc(N)n3)[C@H]2SC1 [cefotiam] (10 µM) | 0.212 | 100% (inactive)
CCOC(=O)[C@H](C)C[C@@H](Cc1ccc(-c2ccccc2)cc1)NC(=O)CCC(=O)O [sacubitril] (10 µM) | 0.156 | 102% (inactive)
CCOC(=O)OC(C)OC1=C(C(=O)Nc2ccccn2)N(C)S(=O)(=O)c2ccccc21 (centres undefined) [ampiroxicam] (10 µM) | -0.00273 | 102% (inactive)
O=C(Nc1cccnn1)N1CCC(=Cc2cccc(Oc3ccc(C(F)(F)F)cn3)c2)CC1 (10 µM) | 0.00817 | 104% (inactive)
CC(C)(C)c1ccc(/C=C/C(=O)Nc2ccc3c(c2)OCCO3)cc1 (10 µM) | -0.068 | 110% (inactive)
Cc1ncc(-c2ccnc(Nc3ccc(S(C)(=O)=O)cc3)n2)n1C(C)C (0.833333 µM) | -0.165 | 99.5% (inactive)
N[C@@H](CS)C(=O)O [L-cysteine] (10 µM) | 0.0349 | 94% (inactive)
